KCNK3 block = human KCNK3 channel inhibition, primary screen | AID 602410 | B-score at 10 µM | O14649 | CHO-KCNK3 thallium flux, FluxOR fluorescence; stronger effect = lower value | 340,000 compounds, 0.84% hits;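 active = B-score under library mean minus 4 SD, starting fluorescence ratio at most library mean plus 5 SD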;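 note: more negative B-score means stronger inhibition of thallium flux through KCNK3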
Target sequence (O14649 whole entry, looked up): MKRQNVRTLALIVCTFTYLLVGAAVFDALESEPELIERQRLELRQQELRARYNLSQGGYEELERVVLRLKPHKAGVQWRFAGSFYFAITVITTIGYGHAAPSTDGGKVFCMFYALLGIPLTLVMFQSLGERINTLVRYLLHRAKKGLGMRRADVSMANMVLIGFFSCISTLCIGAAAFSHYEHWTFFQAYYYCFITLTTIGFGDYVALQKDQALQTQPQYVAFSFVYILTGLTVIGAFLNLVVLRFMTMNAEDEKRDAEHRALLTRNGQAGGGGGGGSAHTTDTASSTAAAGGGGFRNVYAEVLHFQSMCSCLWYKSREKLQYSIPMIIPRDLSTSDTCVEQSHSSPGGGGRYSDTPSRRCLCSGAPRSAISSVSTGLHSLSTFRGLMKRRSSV
KCNK9 block = inhibitors of human KCNK9 two-pore domain potassium channel; Q9NPC2; HEK293 KCNK9, FluxOR thallium flux fluorescence; stronger effect = lower value; B-score at 10 µM; 310,000 compounds, 1.2% hits; AID 488922;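 active = ratio B-score over 3 SD below the library mean, with starting fluorescence within 5 SD of its mean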;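 note: negative B-score means less thallium flux so channel inhibition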
ANO1 block = blocks the mouse calcium-activated chloride channel TMEM16A | Q8BHY3 | HEK293 TMEM16A/YFP iodide influx fluorescence, ionomycin | normalized B-score (activity score, 25-100; higher = stronger inhibition) at 10 µM | 310,000 compounds, 1.2% hits | AID 588511;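 active = ratio plate-corrected score three or more library SD toward inhibition, starting fluorescence score within five deviations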;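 note: score derived from kinetic fluorescence span divided by baseline fluorescence per well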
Kir21 inh = Kir2.1 (mouse) channel inhibition; AID 1672; 310,000 compounds, 0.85% hits; B-score at 10 µM; HEK293-Kir2.1, FluxOR thallium flux fluorescence; stronger effect = lower value;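 active = fluorescence ratio B-score at or below minus 3 SD of library scores, with starting-brightness B-score within 2 SD, cut at about -4.2 in these data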;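 note: channel flux triggered by added potassium and thallium sulfate stimulus; B-score of peak minus minimum fluorescence over baseline after thallium stimulus; more negative B-score means stronger Kir2.1 block with less thallium influx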
TMEM16A act = activates or potentiates the mouse TMEM16A chloride channel | Q8BHY3 | HEK293 TMEM16A/YFP-H148Q/I152L, iodide quench fluorescence; stronger effect = lower value | B-score at 10 µM | 340,000 compounds, 0.3% hits;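 active = fluorescence-ratio B-score plate-corrected deviation score at least 3 library SD below zero, with starting fluorescence score within 5 deviations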;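 note: channel opened by trigger with iodide after compound preincubation; score built on the fluorescence ratio of max minus min over baseline; more negative score means more quench and so TMEM16A activation or potentiation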
Active calls of the source: *; i = inactive; . = not tested or not shown; ! = not active in a repeat. Hits are enriched below; roughly 3.5% of the tested compounds scored in any of these assays.

SMILES | KCNK3 block | KCNK9 block | ANO1 block | Kir21 inh | TMEM16A act
CCc1c(O)nc(SC2CC(=O)N(c3ccccc3)C2=O)[nH]c1=O (configuration not stated) | i | i | i | 0.85 | -29.4*
COc1ccccc1N=c1oc2c(OC)cccc2cc1C(=O)NCc1ccco1 | i | i | 25* | 0.86 | i
O=C(Cc1cc(=O)[nH][nH]1)N/N=C/c1c(Cl)cccc1Cl | i | i | i | -4.29*! | i
COc1ccc(OC(=O)N2C/C(=C/c3ccccc3)C(=O)/C(=C\c3ccccc3)C2)cc1 | i | . | . | . | i
COc1ccc(C(=O)NC(C)c2ccc(-n3ccnc3)cc2)cc1S(=O)(=O)N1CCOCC1 (configuration not stated) | i | . | . | . | i
CC1(C)SC(=S)N(/N=C/c2ccc(O)cc2)C1N(O)C(=O)Nc1ccc([N+](=O)[O-])cc1 (configuration not stated) | i | i | 100* | 1.54 | i
CCn1c(=O)c(C(=O)NCCc2ccc(OC)c(OC)c2)c(O)c2ccccc21 | i | i | i | -1.64 | i
CCC1=C(OC(=O)N(CC)CC)N2C(=O)OC(=NCCOC)[C@]2(Cc2ccccc2)[C@H]2C1=CC[C@H]1C(=O)N(CC(=O)OC)C(=O)[C@H]12 | i | i | 25* | 1.68 | i
Cc1ccc(C)c(OCCNc2ccc([N+](=O)[O-])cn2)c1 | i | i | i | -0.2 | i
Cc1ccc(S(=O)(=O)NC(C)CCc2ccccc2)cc1 (configuration not stated) | i | i | i | -4.77* | i
O=C(CN1c2cccc3cccc(c23)S1(=O)=O)Nc1ccc(F)c(F)c1F | -9.35* | . | . | . | -5.1*
O=C(Nc1ccccc1N1CCCCC1)c1ccc(Cl)cc1 | i | -6.69* | i | 0.02 | i
O=C(c1cccc(COCC(F)(F)C(F)F)c1)N1CCN(c2ccccc2)CC1 | i | i | i | -0.46 | i
O=C(OCCCCN1C(=O)c2ccccc2C1=O)c1ccc(S(=O)(=O)N2CCCC2)cc1 | i | i | 25* | 0.91 | i
Cc1ccc(N=C/C(C(=O)C(F)(F)F)=C(\O)c2ccco2)cc1Cl | i | i | i | 0.2 | i
CC(C)c1ccc(NC(=O)C(c2ccc3c(c2)OCO3)N2CCCCC2)cc1 (configuration not stated) | i | -7.38* | i | -0.1 | i
Cc1cccc(/C=N/n2c(-c3cc(-c4ccccc4)n[nH]3)n[nH]c2=S)c1 | i | i | i | 0.57 | -6.63*
COc1ccccc1CNC(=O)CCNS(=O)(=O)/C=C/c1ccc(C)cc1 | i | . | . | . | i
O=C(O)C1=C[C@H](c2ccc(F)cc2)C[C@H](OCCCCO)O1 | i | i | i | -0.31 | i
CCC(C)c1ccccc1NC(=O)CN1CCN(C/C=C/c2ccccc2)CC1 (configuration not stated) | i | i | i | -4.52* | i
Cc1nn(-c2ccccc2)c(Cl)c1C(=O)N1CCN(c2ncnc3c2cnn3-c2ccccc2)CC1 | i | i | 25* | -0.02 | i
CCCC[C@@H]1CNC(=S)N1CCCC | i | i | i | -1.23 | i
COc1ccc(C2CC(c3ccc(Cl)cc3)Nc3nc(NC(=O)c4ccco4)nn32)cc1 (configuration not stated) | i | i | . | 0.02 | i
O=C(Nc1cc(S(=O)(=O)Nc2ccc(Cl)cc2)ccc1N1CCCCC1)c1ccc(F)cc1Cl | i | i | i | 0.29 | i
Cc1ccc2c(c1)c1c(n2CC(O)CNC2CCCCC2)CCCC1 (configuration not stated) | i | i | i | -7.89* | i
SMILES | KCNK3 block | KCNK9 block | ANO1 block | Kir21 inh | TMEM16A act
O=C(NCC(=O)N1CCN(c2ncccn2)CC1)c1ccc(F)cc1 | i | . | . | . | i
Cc1nc(N2CCN(S(=O)(=O)c3ccccc3C#N)CC2)c2c(-c3cccs3)csc2n1 | i | i | i | 0.11 | i
CCN(CC)CCN(C(=O)c1ccc2c(c1)CCCC2)c1nc2c(C)cccc2s1 | i | i | i | -0.38 | i
Cc1cc2[nH]c3c(c[n+](C)c4ccccc34)c2cc1C | i | i | i | -7.79* | i
O=c1cc(-c2ccccc2Cl)oc2c(NS(=O)(=O)c3cc(Cl)cc(Cl)c3O)ccc(O)c12 | i | i | 100* | -2.95 | i
CC(C)(C)NC(=O)c1cc(-c2ccc3c(c2)OCO3)nc2ccccc12 | i | i | i | 1.56 | i
CCN(C(=O)CSc1nc2ccccc2c(=O)n1-c1ccccc1F)C1CCS(=O)(=O)C1 (configuration not stated) | -10.5* | . | . | . | i
O=[N+]([O-])c1ccc(Oc2ccc(S(=O)(=O)N3CCCCC3)cc2)cc1 | i | i | 25* | -0.5 | i
COC(=O)C1=CN(Cc2cccs2)C=C(C(=O)OC)C1c1cccc(Cl)c1 | i | -7.86* | i | 0.09 | i
COC(=O)c1[nH]c2ccc(C)cc2c1NS(=O)(=O)c1ccc(F)cc1 | i | i | i | -5.31* | i
CNC(=S)N(CCc1c(C)[nH]c2ccc(C)cc12)Cc1ccco1 | i | i | i | -5.03* | i
CCCOC(=O)c1ccc(Oc2c(-c3ccc(O)cc3O)n[nH]c2C)cc1 | i | i | 25* | -1.21 | i
O=C(CNC(=O)c1ccc2c(=O)n3c(nc2c1)CCC3)Nc1ccc(F)c(F)c1 | i | i | i | 1.16 | i
CN1CCN(c2ccc(Nc3ccnc4cc(Cl)ccc34)cc2)CC1 | i | i | i | -6.79* | i
COC(=O)c1cccc(NC(=O)C(C)(C)C)c1 | i | i | i | -0.05 | i
Cc1nc2ccc(NC(=O)c3cc([N+](=O)[O-])cc([N+](=O)[O-])c3Cl)cc2s1 | i | . | i | . | -5.71*
O=C(N/N=C/C(Cl)=C/c1ccccc1)c1ccccc1F | i | i | i | -3.34 | i
CC1Cc2ccccc2N1C(=O)Cn1c(=O)oc2cc(S(=O)(=O)N3CCCCC3)ccc21 (configuration not stated) | i | -7.23* | i | 0.07 | i
CNCCCCOc1ccccc1-c1ccccc1 | i | i | i | -6.42* | i
O=S(=O)(c1ccc(Cl)cc1)N1CCCC1c1nc(-c2ccc(Cl)cc2)no1 (configuration not stated) | i | i | i | -1.05 | i
CC(NCCCOc1cccc2ccccc12)c1ccccc1 (configuration not stated) | i | i | i | -10.3* | i
CN1CCN(NC(=O)c2cc(-c3ccccn3)nc3ccccc23)CC1 | i | i | i | 0.65 | i
CCCN1C2CCCC1CC(NC(=O)c1ccccc1OC)C2 (configuration not stated) | i | i | 100* | -0.49 | i
